Measurements published in the supplement of paper PMC11732987, “Enantioselective OTUD7B fragment discovery through chemoproteomics screening and high-throughput optimisation” (Communications Chemistry, 2025).
Values without a mark were called inactive.

Columns and labels:
Assay in all cases: log2 ratio of Biotin-Ahx-Ub-VS probe labelling (fragment/DMSO); higher = less target engagement (more negative = stronger competition), active = hit call of the paper (q ≤ 0.05, log2 ratio ≤ -1)
Conditions in all cases: compound concentration: 200 uM; treatment time: 3 h
[1] = molecular target: T1, ALG13 (UniProt Q9NP73)
T1 sequence (whole entry): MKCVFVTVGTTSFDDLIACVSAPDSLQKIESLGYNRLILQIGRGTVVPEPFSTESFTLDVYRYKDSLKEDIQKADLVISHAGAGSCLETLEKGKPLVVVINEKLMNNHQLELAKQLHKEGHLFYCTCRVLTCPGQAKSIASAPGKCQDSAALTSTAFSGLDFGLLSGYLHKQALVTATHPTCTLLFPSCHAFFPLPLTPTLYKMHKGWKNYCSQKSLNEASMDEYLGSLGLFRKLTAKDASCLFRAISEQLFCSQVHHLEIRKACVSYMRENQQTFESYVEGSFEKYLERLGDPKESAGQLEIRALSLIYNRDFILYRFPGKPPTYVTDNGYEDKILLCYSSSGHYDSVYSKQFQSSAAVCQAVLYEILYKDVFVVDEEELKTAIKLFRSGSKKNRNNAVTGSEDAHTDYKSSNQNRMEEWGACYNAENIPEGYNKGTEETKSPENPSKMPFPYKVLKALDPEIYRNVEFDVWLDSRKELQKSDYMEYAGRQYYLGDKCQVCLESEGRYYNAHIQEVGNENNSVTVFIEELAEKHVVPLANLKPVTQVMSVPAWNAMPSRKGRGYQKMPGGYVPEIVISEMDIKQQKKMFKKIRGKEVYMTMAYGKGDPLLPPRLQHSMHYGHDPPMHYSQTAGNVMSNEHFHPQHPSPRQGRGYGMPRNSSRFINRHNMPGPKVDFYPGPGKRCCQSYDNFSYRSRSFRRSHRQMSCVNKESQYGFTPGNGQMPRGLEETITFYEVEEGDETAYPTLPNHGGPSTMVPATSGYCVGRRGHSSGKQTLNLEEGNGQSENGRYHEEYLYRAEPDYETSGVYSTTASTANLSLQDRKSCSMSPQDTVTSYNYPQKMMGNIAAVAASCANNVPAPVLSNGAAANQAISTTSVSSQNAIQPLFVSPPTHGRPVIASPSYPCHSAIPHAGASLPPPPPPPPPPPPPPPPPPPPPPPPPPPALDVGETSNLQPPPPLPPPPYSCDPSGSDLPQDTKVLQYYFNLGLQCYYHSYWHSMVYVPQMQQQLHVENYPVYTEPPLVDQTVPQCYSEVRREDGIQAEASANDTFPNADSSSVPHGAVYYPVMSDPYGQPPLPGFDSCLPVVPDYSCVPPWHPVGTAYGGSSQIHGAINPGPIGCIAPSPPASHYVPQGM
Method in brief: (§1)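 HEK293T lysate (495 µg per sample, in Tris/CHAPS/IGEPAL buffer with protease inhibitors) was treated in triplicate with fragment at 200 µM or with DMSO for 3 h. It was then treated with Biotin-Ahx-Ub-VS (0.5 µM final) for 1 h. Labelled DUBs were NeutrAvidin-enriched, digested with LysC and trypsin, and run by diaPASEF LC-MS/MS. Spectronaut label-free quantities were global-median-normalised. Values are average log2 ratios fragment/DMSO by unpaired t-test, using proteins with ≥2 unique peptides.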

[2] = molecular target: ATXN3 (UniProt P54252)
Sequence of ATXN3 (P54252 whole entry): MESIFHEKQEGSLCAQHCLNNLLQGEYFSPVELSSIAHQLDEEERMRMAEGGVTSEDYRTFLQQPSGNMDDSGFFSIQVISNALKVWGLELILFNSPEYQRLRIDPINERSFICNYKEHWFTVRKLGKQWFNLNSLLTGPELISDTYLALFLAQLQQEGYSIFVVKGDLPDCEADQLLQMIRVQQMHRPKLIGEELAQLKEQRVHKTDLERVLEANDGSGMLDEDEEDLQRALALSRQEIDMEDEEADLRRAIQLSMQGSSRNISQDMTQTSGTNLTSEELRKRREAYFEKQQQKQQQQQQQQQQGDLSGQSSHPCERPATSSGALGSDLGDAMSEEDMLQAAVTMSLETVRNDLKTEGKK
Method in brief: as §1

[3] = molecular target: T2, BAP1 (UniProt Q92560)
T2 sequence (whole entry): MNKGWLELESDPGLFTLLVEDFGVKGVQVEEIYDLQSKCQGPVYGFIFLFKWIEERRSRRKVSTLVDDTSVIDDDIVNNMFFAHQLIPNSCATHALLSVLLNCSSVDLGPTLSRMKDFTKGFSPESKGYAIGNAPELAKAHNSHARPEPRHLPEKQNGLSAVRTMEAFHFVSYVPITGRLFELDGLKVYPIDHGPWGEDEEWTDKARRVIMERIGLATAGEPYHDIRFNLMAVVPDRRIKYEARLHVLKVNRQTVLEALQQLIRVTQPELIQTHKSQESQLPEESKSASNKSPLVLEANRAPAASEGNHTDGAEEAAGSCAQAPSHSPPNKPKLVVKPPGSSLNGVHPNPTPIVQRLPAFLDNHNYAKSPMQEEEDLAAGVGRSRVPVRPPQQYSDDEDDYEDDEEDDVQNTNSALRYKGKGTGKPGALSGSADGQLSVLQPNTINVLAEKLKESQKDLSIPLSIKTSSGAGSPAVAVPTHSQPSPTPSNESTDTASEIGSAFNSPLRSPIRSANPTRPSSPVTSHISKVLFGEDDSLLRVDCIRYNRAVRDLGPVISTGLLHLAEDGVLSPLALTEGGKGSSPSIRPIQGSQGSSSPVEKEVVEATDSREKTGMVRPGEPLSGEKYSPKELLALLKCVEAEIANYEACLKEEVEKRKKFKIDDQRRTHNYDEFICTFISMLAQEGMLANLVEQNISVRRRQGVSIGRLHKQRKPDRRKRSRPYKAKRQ
Method in brief: as §1

[4] = molecular target: EIF3F (UniProt O00303)
Sequence of EIF3F (O00303 whole entry): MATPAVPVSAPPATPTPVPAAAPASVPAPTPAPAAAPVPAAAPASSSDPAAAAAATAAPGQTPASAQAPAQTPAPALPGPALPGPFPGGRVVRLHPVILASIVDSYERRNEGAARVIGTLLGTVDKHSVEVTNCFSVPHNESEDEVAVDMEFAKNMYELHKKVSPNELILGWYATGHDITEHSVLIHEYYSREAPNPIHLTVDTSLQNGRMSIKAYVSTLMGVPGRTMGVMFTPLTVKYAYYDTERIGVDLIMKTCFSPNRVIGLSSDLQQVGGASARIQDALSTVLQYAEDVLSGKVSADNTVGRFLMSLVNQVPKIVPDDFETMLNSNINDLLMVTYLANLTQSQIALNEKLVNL
Method in brief: as §1

[5] = molecular target: EIF3H (UniProt O15372)
Sequence of EIF3H (O15372 whole entry): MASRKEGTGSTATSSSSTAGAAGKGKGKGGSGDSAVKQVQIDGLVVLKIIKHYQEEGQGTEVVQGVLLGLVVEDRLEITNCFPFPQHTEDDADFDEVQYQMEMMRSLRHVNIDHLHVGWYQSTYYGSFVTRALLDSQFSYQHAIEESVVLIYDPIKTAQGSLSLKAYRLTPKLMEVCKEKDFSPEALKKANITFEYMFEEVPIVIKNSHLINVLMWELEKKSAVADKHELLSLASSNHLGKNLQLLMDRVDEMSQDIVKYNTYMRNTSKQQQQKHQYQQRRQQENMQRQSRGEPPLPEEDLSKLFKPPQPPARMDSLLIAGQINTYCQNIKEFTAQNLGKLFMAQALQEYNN
Method in brief: as §1

[6] = molecular target: T3, FAM105A (UniProt Q9NUU6)
T3 sequence (whole entry): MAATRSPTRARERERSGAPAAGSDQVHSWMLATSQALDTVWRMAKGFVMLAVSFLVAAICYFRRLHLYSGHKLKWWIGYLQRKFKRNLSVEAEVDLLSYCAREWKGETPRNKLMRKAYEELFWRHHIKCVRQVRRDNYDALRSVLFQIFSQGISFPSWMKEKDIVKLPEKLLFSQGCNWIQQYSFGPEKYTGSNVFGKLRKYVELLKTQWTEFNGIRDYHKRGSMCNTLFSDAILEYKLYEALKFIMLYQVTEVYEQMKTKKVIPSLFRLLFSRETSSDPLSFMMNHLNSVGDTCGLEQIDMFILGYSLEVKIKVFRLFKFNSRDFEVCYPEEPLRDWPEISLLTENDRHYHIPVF
Method in brief: as §1

[7] = molecular target: OTUB1 (UniProt Q96FW1)
Sequence of OTUB1 (Q96FW1 whole entry): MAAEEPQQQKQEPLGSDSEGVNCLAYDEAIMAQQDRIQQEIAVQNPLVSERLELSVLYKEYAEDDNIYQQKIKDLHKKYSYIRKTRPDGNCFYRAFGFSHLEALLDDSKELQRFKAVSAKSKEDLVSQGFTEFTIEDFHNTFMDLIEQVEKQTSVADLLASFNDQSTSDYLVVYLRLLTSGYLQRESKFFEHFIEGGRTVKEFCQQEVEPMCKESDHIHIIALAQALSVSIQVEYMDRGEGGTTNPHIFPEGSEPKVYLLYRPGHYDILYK
Method in brief: as §1

[8] = molecular target: T4, OTUD4 (UniProt Q01804)
T4 sequence (whole entry): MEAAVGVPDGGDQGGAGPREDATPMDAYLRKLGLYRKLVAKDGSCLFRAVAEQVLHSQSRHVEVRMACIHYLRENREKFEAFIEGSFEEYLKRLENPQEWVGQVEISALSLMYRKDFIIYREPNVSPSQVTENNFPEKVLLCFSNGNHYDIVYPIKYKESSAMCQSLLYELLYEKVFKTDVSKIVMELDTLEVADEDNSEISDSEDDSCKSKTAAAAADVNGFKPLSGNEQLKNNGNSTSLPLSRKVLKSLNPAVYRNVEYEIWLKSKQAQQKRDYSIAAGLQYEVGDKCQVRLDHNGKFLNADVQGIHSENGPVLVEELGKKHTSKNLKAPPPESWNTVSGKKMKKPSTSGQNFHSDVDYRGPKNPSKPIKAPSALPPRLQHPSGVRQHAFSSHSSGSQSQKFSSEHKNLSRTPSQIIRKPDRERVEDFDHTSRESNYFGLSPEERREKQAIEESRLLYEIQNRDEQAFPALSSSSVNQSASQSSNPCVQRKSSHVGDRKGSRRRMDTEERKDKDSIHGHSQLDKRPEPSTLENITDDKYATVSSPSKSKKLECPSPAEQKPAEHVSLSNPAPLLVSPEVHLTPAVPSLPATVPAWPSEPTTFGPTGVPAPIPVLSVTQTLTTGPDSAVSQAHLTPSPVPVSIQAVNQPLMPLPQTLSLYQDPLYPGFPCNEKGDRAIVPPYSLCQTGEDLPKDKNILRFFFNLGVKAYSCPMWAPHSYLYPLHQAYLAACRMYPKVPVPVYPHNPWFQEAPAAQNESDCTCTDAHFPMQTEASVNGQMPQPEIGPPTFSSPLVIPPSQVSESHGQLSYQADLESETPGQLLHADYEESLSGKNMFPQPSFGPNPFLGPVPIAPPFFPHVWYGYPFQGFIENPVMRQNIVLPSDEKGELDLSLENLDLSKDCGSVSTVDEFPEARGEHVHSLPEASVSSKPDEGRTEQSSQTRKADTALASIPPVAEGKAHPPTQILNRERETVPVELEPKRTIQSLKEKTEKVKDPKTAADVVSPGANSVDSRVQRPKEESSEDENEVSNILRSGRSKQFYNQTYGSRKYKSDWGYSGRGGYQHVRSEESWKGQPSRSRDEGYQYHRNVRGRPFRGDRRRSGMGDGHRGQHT
Method in brief: as §1

[9] = molecular target: T5, OTUD5 (UniProt Q96G74)
T5 sequence (whole entry): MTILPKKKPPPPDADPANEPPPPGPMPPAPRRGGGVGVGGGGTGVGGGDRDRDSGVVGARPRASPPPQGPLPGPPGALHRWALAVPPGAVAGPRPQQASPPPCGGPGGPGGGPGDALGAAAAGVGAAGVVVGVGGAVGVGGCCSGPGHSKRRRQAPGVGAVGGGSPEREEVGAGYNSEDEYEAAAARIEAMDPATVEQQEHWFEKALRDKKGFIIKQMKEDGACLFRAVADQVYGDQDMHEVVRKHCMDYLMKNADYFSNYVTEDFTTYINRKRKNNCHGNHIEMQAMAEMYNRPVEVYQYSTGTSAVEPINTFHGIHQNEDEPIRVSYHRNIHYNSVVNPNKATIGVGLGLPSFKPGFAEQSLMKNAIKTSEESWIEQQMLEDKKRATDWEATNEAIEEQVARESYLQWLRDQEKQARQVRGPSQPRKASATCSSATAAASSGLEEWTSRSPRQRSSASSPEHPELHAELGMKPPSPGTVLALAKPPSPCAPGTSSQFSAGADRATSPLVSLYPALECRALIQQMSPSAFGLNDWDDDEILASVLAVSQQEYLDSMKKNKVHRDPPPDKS
Method in brief: as §1

SMILES: COc1ccc(-c2csc(NC(=O)CCl)n2)cc1
- log2 ratio of Biotin-Ahx-Ub-VS probe labelling [1]: -0.0925
- log2 ratio of Biotin-Ahx-Ub-VS probe labelling [2]: -0.907
- log2 ratio of Biotin-Ahx-Ub-VS probe labelling [3]: -2.94 (active)
- log2 ratio of Biotin-Ahx-Ub-VS probe labelling [4]: -0.0557
- log2 ratio of Biotin-Ahx-Ub-VS probe labelling [5]: 0.443
- log2 ratio of Biotin-Ahx-Ub-VS probe labelling [6]: -0.207
- log2 ratio of Biotin-Ahx-Ub-VS probe labelling [7]: -0.0658
- log2 ratio of Biotin-Ahx-Ub-VS probe labelling [8]: -0.702
- log2 ratio of Biotin-Ahx-Ub-VS probe labelling [9]: -0.997
